In the library only some 12% were active in any assay of this set; here they are far more common.
G9a inh = blocks human histone lysine methyltransferase G9a. Q96KQ7. G9a H3K9 monomethylation, AlphaScreen, 2 h. Potency, µM (doses to about 102 µM), without a hit: at the highest dose activity, negative = inhibition, hits mostly inhibitors. actives 8.8% (n = 350,000). AID 504332; note: % is set by controls: 0 for no effect and ±100 for the full control effect; nearly all actives have a fitted effect of over 75% in size
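Readings reflect AlphaScreen signal from monomethyl-H3K9 antibody detection. HMT at 20 nM; substrate b-H3K9 500 nM; cofactor SAM 20 uM; 2 h RT reaction; compounds tested as titrations in qHTS with 15 min preincubation.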
Sfp inh = Sfp phosphopantetheinyl transferase inhibition; Q9F4F7; Biochemical Sfp PPTase activity, qHTS; Potency, µM, inactives show largest response in the series, negative = inhibition, hits mostly inhibitors; actives 3.5% (n = 310,000);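 note: the enzyme is Sfp with the accession as filed and its product quenches rhodamine fluorescence; 0% = enzyme reaction without inhibitor and -100% = no enzyme wells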
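With Hepes-Na pH 7.6 buffer containing 10 mM MgCl2, Sfp (15 nM) modified BHQ-2-YbbR (12.5 uM) using rhodamine-CoA (5 uM). Two reads 30 minutes apart at 525/598 nm yielded each well's rate.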
JMJD2A Tudor = inhibitors of human JMJD2A Tudor domain. actives 4.4% (n = 390,000). O75164. Potency, µM (doses to about 114 µM), for the others: at the top dose activity change, negative = inhibition, usual class: inhibitors. AlphaScreen JMJD2A-Tudor / H3K4me3 peptide binding; note: % is set by controls: 0 for no effect and ±100 for the full control effect; nearly all actives have a fitted effect of over 50% in size
Target sequence (O75164 whole entry, looked up, the tested form may be a part): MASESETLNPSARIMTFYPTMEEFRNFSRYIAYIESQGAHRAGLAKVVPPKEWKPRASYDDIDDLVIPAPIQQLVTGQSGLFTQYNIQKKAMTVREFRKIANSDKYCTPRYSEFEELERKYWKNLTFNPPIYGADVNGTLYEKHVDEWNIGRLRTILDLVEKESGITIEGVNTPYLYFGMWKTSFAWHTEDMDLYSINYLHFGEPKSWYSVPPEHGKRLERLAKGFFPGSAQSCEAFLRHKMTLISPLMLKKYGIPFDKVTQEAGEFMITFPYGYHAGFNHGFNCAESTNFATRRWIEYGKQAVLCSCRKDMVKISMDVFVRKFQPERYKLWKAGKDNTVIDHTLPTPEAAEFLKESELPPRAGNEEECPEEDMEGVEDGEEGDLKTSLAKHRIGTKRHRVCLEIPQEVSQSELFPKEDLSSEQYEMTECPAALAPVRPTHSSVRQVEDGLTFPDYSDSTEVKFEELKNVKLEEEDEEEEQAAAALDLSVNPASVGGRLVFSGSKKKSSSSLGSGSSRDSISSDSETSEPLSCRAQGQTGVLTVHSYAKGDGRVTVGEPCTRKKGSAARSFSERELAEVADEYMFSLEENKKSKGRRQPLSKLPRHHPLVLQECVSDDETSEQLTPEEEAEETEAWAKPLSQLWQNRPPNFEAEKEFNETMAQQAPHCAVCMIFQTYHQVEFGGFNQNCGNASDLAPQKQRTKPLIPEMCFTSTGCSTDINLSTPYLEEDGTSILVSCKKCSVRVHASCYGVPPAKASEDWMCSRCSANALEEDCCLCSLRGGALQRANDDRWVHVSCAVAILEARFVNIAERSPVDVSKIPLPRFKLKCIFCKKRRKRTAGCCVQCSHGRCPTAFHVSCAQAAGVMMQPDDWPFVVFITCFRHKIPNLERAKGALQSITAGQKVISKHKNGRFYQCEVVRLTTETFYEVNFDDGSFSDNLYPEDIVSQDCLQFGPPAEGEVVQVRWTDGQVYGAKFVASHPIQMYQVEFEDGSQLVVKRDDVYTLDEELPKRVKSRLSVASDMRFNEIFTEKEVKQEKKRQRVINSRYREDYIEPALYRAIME
BAZ2B inh = inhibitors of human BAZ2B bromodomain | AlphaScreen BAZ2B-H3K14Ac peptide displacement | Potency, µM (top dose mostly 114 µM), for inactives: at the highest dose activity change, negative = inhibition, hits mostly inhibitors | actives 4.4% (n = 360,000); note: % is set by controls: 0 for no effect and ±100 for the full control effect; nearly all actives have a fitted effect of over 60% in size
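Multi-concentration screen (max 110 uM) measuring displacement of acetylated histone H3 peptide from BAZ2B by AlphaScreen, using 50 nM protein, 50 nM peptide and 10 ug/mL streptavidin donor plus Ni-chelate acceptor beads.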
HP1b binding inh = blocks HP1-beta chromodomain binding to methylated histone tails; AlphaScreen HP1-beta / biotin-H3K9me3 peptide binding; Potency, µM (highest dose often 114 µM), inactives show top-dose activity change, negative = inhibition, usual class: inhibitors; actives 0.56% (n = 390,000); note: nearly all actives have a fitted effect of over 70% in size
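AlphaScreen: HP1-beta (50 nM) preformed 30 min with biotin-H3(1-18)K9me3 peptide (50 nM) in PBS pH 7.4, 0.01% Tween-20. Compound added for 30 min at RT, then streptavidin donor/nickel chelate acceptor beads (10 ug/mL) for 30 min.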
Active calls of the source: *; ? = inconclusive; . = not tested or not shown; [ ] = dose if it differs, or a comment. Calls come from the whole dose curve; as a rule, active = well fitted curve in the direction sought with a large enough effect; inconclusive = small, poorly fitted or top-dose-only effect, or another doubt; inactive = no such curve, though single readings can be large; an effect the other way counts as inactive or inconclusive. Potency is the fitted concentration of half-maximal effect.

SMILES	G9a inh	Sfp inh	JMJD2A Tudor	BAZ2B inh	HP1b binding inh
O=C(NCC1CCN(C(=O)c2c(F)c(F)c(F)c(F)c2F)CC1)c1c(F)c(F)c(F)c(F)c1F	79.4µM*	6.2%	2.9%	-1.2%	23.7%
CNc1ncnc2ccc(-c3ccccc3CN(C)C)cc12	4.4%[0.501 µM]	24.8%	.	.	.
COc1ccc(-c2cc(=O)c3ccccc3o2)cc1OC	.	35.5µM*	.	.	.
CCn1c(-c2ccc(C(C)(C)C)cc2)n[nH]c1=S	0.562µM*	-29.1%	44.7µM*	3.3%	-4.0%
CCOc1cc(/C=C2\SC(=S)N(NS(=O)(=O)c3ccccc3)C2=O)ccc1O	-1.4%[2.33 µM]	-15.0%	-26.8%	?	2.5%
COc1ccc(S(=O)(=O)NCCOc2cccc3cccnc23)cc1OC	9.4%	19.4%	-7.0%	-15.1%	27.7%
Cc1cc(O)c(C(C)C)cc1N=Nc1ccccc1C(=O)O	39.8µM*	5.7%	?	?	?
N#Cc1ccc(NC(=O)COC(=O)CCNS(=O)(=O)c2ccccc2)cc1	-4.9%[59 µM]	4.3%	1.7%	-1.2%	38.5%
Cc1ccc2nc(N3CCOCC3)c3nncn3c2c1	8.7%	5.8%	-15.2%	-2.8%	20.4%
CCCNc1c(NS(=O)(=O)c2ccc(Cl)s2)c(=O)oc2ccccc12	33.1%	-4.8%	-8.3%	-23.2%	21.0%
COC(=O)c1cc(Nc2cc(C)c3c(O)cccc3n2)cc(C(=O)OC)c1	-4.4%	2.4%	-13.0%	-17.4%	31.5%
CC1(C)CC2(CC(c3ccc(F)cc3)c3ccc(O)cc3O2)NC(=S)N1 (centres undefined)	?	13.5%	?	?	10.1%
O=C(O)c1sccc1S(=O)(=O)Nc1ccc(Cl)cc1	.	25.6%	.	.	.
COc1ccc(/C=C/C(=O)/C=C/c2ccc(OC)cc2OC)c(OC)c1	.	-0.9%	.	.	.
Cc1cc(C(=O)NCC(=O)OCC(=O)Nc2ccc(OC(F)F)cc2)ccc1[N+](=O)[O-]	-15.8%[12.7 µM]	-0.1%	-32.4%	-24.8%	13.1%
COCCNC(=O)C(=O)NNS(=O)(=O)c1ccc2ccccc2c1	39.8µM*	-6.1%	?	-15.7%	-15.3%
CC1=CS(=O)(=O)CC1Sc1nc(C)n[nH]1 (centres undefined)	50.1µM*	18.3%	-8.5%	?	30.9%
COc1ccccc1C1CCN(C(=O)c2ccc(Cl)cc2)CC1	39.8%	-4.4%	1.4%	-11.9%	45.4%
Nc1c(C(=O)c2ccc(F)cc2)oc2ccccc12	?	4.0%	1.3%	-0.7%	40.9%
CCCCC(=O)Nc1nnc(C2=COCCO2)o1	50.1µM*	?	-2.4%	?	-0.9%
COc1ccccc1OC(=O)CCc1nc2ccccc2s1	50.1µM*	14.1µM*	0.3%	?	51.0%
O=[N+]([O-])c1cc(Cl)ccc1N1CCN(c2ccccc2O)CC1	?	1.9%	39.8µM*	14.1µM*	?
Cc1ccccc1N1C(=O)CC2(CCCC2)CC1=O	-11.0%[59 µM]	23.2%	2.1%	-14.0%	43.5%
Cc1cccc(/C=C2/Sc3ccc(C(=O)NCCCN4CCOCC4)cc3NC2=O)c1	1.5%[59 µM]	50.1µM*	.	?	.
COc1ccc(/C(O)=C2/C(=O)C(=O)N(CCN(C)C)C2c2ccccc2)cc1Cl (centres undefined)	-48.2%[12.7 µM]	1.9%	-0.8%	?	34.1%
SMILES	G9a inh	Sfp inh	JMJD2A Tudor	BAZ2B inh	HP1b binding inh
COc1ccccc1-c1cc(C(=O)Nc2sc3c(c2C#N)CCCC3)no1	3.16µM*	.	-8.9%	-10.5%	?
S=c1cnc2ccccc2[nH]1	1µM*	20µM*	4.47µM*	56.2µM*	?
Cc1[nH][nH]c(=O)c1C(c1c(C)[nH][nH]c1=O)c1cn(Cc2cccc3ccccc23)c2ccccc12	44.7µM*	-15.4%	-26.7%[11.4 µM]	?	28.2µM*
O=C(NCCN1CCOCC1)NC1(C(F)(F)F)Oc2ccc(Cl)cc2O1 (centres undefined)	10µM*	-33.9%	39.8µM*	2.3%	34.5%
O=C(CNC(=O)c1ccco1)OCc1cccc(Cl)c1	50.1µM*	6.0%	-3.1%[57.1 µM]	0.0%	48.3%
COc1ccc(NC(=O)CC(C(=O)O)C(C)c2ccccc2)cc1 (centres undefined)	16.0%[59 µM]	14.9%	-5.5%	-3.3%	37.0%

Assay outcomes (PubChem)
